# Laboratory results published in PubChem BioAssay AID2314 (National Center for Advancing Translational Sciences (NCATS), 2010).
# The whole screen tested about 300,000 compounds, of which about 37,000 (12%) were called active. The sample as a whole holds a higher share of actives than the screen did. Values without a mark were called inactive. Rule as the data show it: active = max response mostly above about 13% (no sharp cut-off); inactive = mostly below about 14%.
# Experiment: Cycloheximide Counterscreen for Small Molecule Inhibitors of Shiga Toxin; also: read at 38.3 µM for the half of the compounds with a filed dose; 0% is about no effect
# Conditions: cell reporter, cycloheximide protein synthesis inhibition counterscreen; hits give high values
row,Structure (SMILES),max response
1,CCCCNC(=O)CCn1nc(-c2ccc(Cl)cc2)ccc1=O,-0.835%
2,COC(=O)c1ccc(COC(=O)c2cnccn2)cc1,-1.89%
3,CC(C)Cc1ccc(C(C)C(=N)N)cc1 (stereo not given),-2.08%
4,CCn1c(SCC(=O)NC2=NCCS2)nnc1C(C)NC(=O)c1ccccc1F (stereo not given),-2.33%
5,COc1cc(CC(=O)N/N=C/c2ccccc2)c([N+](=O)[O-])cc1OC,16.2%
6,CC1(c2ccccc2)CC(C)(C)N(C(=O)c2cc([N+](=O)[O-])cc([N+](=O)[O-])c2)c2ccccc21 (stereo not given),-4.42%
7,Cc1ccccc1C(=O)NC(=S)Nc1ccc(N2CCN(C(=O)c3ccccc3)CC2)cc1,-3.14%
8,O=C1CCCc2nn(-c3ccccc3)nc21,31.9% (active)
9,Cc1ccc(CSc2nc3[nH]ncc3c(=O)[nH]2)cc1,44.4% (active)
10,CN1c2ccc([N+](=O)[O-])cc2C(C)(C)C12C=Cc1cc(C(=O)O)ccc1O2 (stereo not given),-2.71%
11,c1ccc(Cc2ccc(OCCn3ccnc3)cc2)cc1,12%
12,Cc1c(-c2nn(C)c(=O)c3ccccc23)oc2ccc(F)cc2c1=O,-8.42%
13,COc1ccc(N2CCN(C(=O)CSc3nc4cc(OC)c(OC)cc4cc3C#N)CC2)cc1,2.1%
14,COCCCNC(=O)CNC(=O)c1nn(-c2ccc(OC)cc2)c(=O)c2ccccc12,-1.37%
15,O=C(Cc1c(F)cccc1Cl)Nc1ccc(-n2cnnn2)cc1,8.09%
16,CCCOC(=O)c1cc2ccccc2oc1=O,11.4%
17,COC(=O)c1ccc(/C=N/N2C(C)CCCC2C)cc1 (stereo not given),32.3% (active)
18,O=C1CSC(=S)N1c1ccc(Cl)c(Cl)c1,3.61%
19,CCOC(=O)NNc1cc(C(F)(F)F)ccn1,-0.89%
20,COc1cccc(N(C(=O)c2snc(C(N)=O)c2N)C(C(=O)NCC2CCCO2)c2c[nH]c3ccccc23)c1 (stereo not given),-2.27%
21,CCOc1ccc(N/C(N)=N/c2nc(C)c(C)c(=O)[nH]2)cc1,0.863%
22,O=C(NCc1ccc2c(c1)OCO2)c1sccc1Br,16.3% (active)

row,Structure (SMILES),max response
1,Cc1ccc(N(CC(=O)NCC2CCCO2)C(=O)CNS(=O)(=O)c2ccc(Cl)cc2)cc1 (stereo not given),-3.88%
2,COc1ccc(OCc2cc(C(=O)N3CCCC3)no2)c2ccccc12,65.1% (active)
3,COc1cc(CC(=O)N2CCC(n3nccc3NC(=O)C3CC3)CC2)cc(OC)c1OC,-1.39%
4,CCc1nnc(NC(=O)[C@@H](NC(=O)c2cccc(C)c2)C(C)C)s1,-2.22%
5,Cc1c(C(C)(C)O)[nH]c2ccc(C#N)cc12,6.81%
6,O=C(Cc1ccccn1)c1ccc(O)cc1O,-6.13%
7,O=C(O)c1ccccc1-c1ccccc1C(=O)Nc1ccccc1Br,-9.84%
8,CC(C)N(Cc1ccccc1)C(=O)COC(=O)c1cnccn1,-3.2%
9,COc1cccc(OC)c1C(=O)N1CCN(Cc2cccnc2)CC1,-3.44%
10,CCCCN1C(=O)/C(=C2/Sc3ccc(Cl)cc3N2CC)SC1=S,-0.782%
11,NS(=O)(=O)c1cc(C(=O)NCCOc2ccccc2)c(Cl)cc1Cl,-1.96%
12,COc1ccc(NC(=O)CCCNC(=O)Cn2cnc3sc4c(c3c2=O)CCCC4)cc1OC,-1.82%
13,COc1ccc2c(c1)c(=O)c(C(=O)c1ccc(Cl)cc1)cn2CC(=O)Nc1ccc(F)cc1,-2.23%
14,O=[N+]([O-])/C=C/c1ccc2c(ccn2Cc2ccccc2)c1,-1.88%
15,CCOc1ccc(OCc2ccc(C(=O)N(C)c3ccccc3)o2)cc1,2.57%
16,CCCC(=O)Nc1cccc(-c2cn3ccsc3n2)c1,27.2% (active)
17,Nc1[nH][nH]c(=O)c1N=Nc1ccc2c(c1)OCO2,37.1% (active)
18,Cc1cc(NC(=O)COC(=O)c2ccc(F)c(S(=O)(=O)N3CCOCC3)c2)no1,-2.52%
19,CCOC(=O)c1ccccc1C(=O)N1CCOCCOCCOCC1,-3.37%
20,Cn1nc(C(F)(F)F)cc1C(=O)O,-2.03%
21,Cc1cccc(NC(=O)c2ccc3ccccc3n2)n1,56.4% (active)
22,COc1ccc(C2=Nn3c(nnc3-c3ccccc3O)SC2)cc1,38.9% (active)

row,Structure (SMILES),max response
1,COc1ccc(/C=N\NC(=O)c2sc(N)nc2C)cc1OC,16.4% (active)
2,CC(C)C(C)(C#N)NC(=O)CSc1nc2scc(-c3ccccc3)c2c(=O)[nH]1 (stereo not given),-4.09%
3,Cn1cnnc1SCC(=O)NNC(=O)COc1ccc(Br)cc1,-2.49%
4,COc1cccc(NC(=O)c2ccc(Cn3cc([N+](=O)[O-])cn3)o2)c1,1.95%
5,O=C(c1cc(-c2ccc(F)cc2)on1)N1CCN(c2ccc(F)cc2)CC1,-2.49%
6,COC(=O)c1cccc(C(=O)N2CCCC(Nc3ccc4c(c3)OCCO4)C2)c1 (stereo not given),-1.68%
7,Cc1cc(-c2ccccc2)nc(N2CCC(C(=O)NC34CC5CC(CC(C5)C3)C4)CC2)n1,27.8% (active)
8,COc1ccc(S(=O)(=O)NCCOc2ccccc2)cc1F,-4.53%
9,Oc1ccc(/C=N/NC2=NCCCCC2)c(O)c1,42% (active)
10,Cc1[nH]c2ccc(C(=O)N3CCN(C)CC3)cc2c1C,28% (active)
11,CSc1ncccc1C(=O)NC1CCCCCC1,19.5%
12,C[C@H](NC(=O)OC(C)(C)C)c1nnc(SCC(N)=O)o1,1.54%
13,NC(=O)N1CCc2ccccc21,-6.54%
14,CCCC1(C(=O)OCC)NC(c2ccc(N(C)C)cc2)C2C(=O)N(c3ccc4c(c3)OCCO4)C(=O)C21 (stereo not given),-5.79%
15,CC(=O)OC(C(=O)NCCc1ccccc1)c1cccnc1 (stereo not given),-0.715%
16,CC(NS(=O)(=O)c1ccc(Br)cc1)C(=O)NCC1CCCO1 (stereo not given),-1.6%
17,O=c1c2c(-c3ccccc3)ccnc2[nH]n1-c1ccccc1,9.85%
18,COc1ccccc1N1CC(C(=O)Nc2nnc(SCC(=O)NCC3CCCO3)s2)CC1=O (stereo not given),8.07%
19,COc1cccc(-c2cc3nc4c(c(N5CCC6(CC5)OCCO6)n3n2)CCCC4)c1,24.2% (active)
20,O=C(O)c1ccccc1-c1ccccc1C(=O)Nc1nccs1,-6.56%
21,Cc1ccc(O)c(CNc2nc3ccccc3n2C)c1,35% (active)
